Screens deposited in PubChem BioAssay by The Scripps Research Institute Molecular Screening Center.
GSTO1 inh: inhibitors of recombinant GSTO1, primary screen, counter-screen for RBBP9 inhibitor project, biochemical, fluorescence polarization; Glutathione S-transferase omega-1 (Homo sapiens), P78417; activity-based probe fluorescence polarization; inhibition, % at 5.96 µM; 300,000 compounds, 1.1% hits; AID 1974, 2009;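 active = inhibition above the campaign mean inhibition plus 3 SD, cut at about 35% in these data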
Target sequence (P78417 whole entry, looked up): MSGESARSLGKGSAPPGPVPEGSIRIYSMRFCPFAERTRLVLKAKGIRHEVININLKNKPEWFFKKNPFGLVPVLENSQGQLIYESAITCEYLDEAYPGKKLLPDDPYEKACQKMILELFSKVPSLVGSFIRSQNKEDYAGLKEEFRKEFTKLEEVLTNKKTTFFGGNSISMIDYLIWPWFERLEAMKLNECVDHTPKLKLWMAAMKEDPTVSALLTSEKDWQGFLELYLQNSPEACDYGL
PME-1 primary: PME-1 inhibitors via competitive probe labeling, primary screen, biochemical, fluorescence polarization, FP-Rh probe, HTS; AID 2130, 2009; 320,000 compounds, 0.53% hits; inhibition, % at 5.9 µM; recombinant PME-1; Protein phosphatase methylesterase 1 (Homo sapiens), Q9Y570;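 active = inhibition above the campaign mean of all compounds plus 3 SD, cut at about 26% in these data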;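 also: competitive labeling of PME-1 active site by serine hydrolase directed probe; inhibitors block probe labeling so polarization falls and inhibition rises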
Fam108B counter: mouse Fam108B serine hydrolase inhibitors, primary screen, counter-screen for RBBP9 inhibitor project, biochemical, fluorescence polarization; inhibition, % at 9.51 µM; 300,000 compounds, 0.33% hits; AID 1947, 2009; recombinant Fam108B, FP-Rh probe fluorescence polarization;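 active = inhibition above the screen mean inhibition plus 3 SD, computed separately per campaign, cut at about 18% in these data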;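 also: inhibitors lower polarization as less probe binds the enzyme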
LYPLA1 inh: LYPLA1 inhibitors, primary screen, counter-screen for PME1 inhibitor project, biochemical, fluorescence polarization, FP-Rh probe ABPP. Acyl-protein thioesterase 1 (Homo sapiens), O75608. recombinant LYPLA1. inhibition, % at 5.9 µM. 320,000 compounds, 0.16% hits. AID 2174, 2009;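 active = inhibition above the mean of all tested compounds plus 3 SD, set per campaign, cut at about 14% in these data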;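 also: inhibitors block serine hydrolase probe labeling of LYPLA1 so polarization falls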
PREPL inh: PREPL enzyme inhibitors, primary screen, biochemical, fluorescence polarization | Prolyl endopeptidase-like (Homo sapiens), Q4J6C6 | recombinant PREPL, fluorescence polarization activity-based probe | inhibition, % at 5.96 µM | 320,000 compounds, 0.68% hits | AID 2751, 2010; in the data active = inhibition above about 43%
LYPLA2 inh: LYPLA2 inhibitors, primary screen, counter-screen for PME1 inhibitor project, biochemical, fluorescence polarization, FP-Rh probe ABPP; recombinant LYPLA2; 320,000 compounds, 0.38% hits; Acyl-protein thioesterase 2 (Homo sapiens), O95372; inhibition, % at 5.9 µM; AID 2177, 2009;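 active = inhibition above the screen-wide mean plus 3 SD, limit set per campaign, cut at about 26% in these data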
Target sequence (O95372 whole entry, looked up): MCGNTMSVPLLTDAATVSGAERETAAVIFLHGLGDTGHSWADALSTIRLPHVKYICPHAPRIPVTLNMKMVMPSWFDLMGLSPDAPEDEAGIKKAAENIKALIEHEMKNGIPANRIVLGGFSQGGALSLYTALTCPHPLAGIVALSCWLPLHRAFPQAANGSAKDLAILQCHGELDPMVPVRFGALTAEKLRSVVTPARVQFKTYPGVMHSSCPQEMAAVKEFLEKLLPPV
LYPLA2 confirm: LYPLA2 inhibitors, retest, confirmation, counter-screen for PME1 inhibitor project, biochemical, fluorescence polarization, FP-Rh probe ABPP | shares compounds with LYPLA2 inh | 1,100 compounds, 72% hits | inhibition, % at 5.9 µM | recombinant LYPLA2;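 active = mean inhibition across replicates above the hit cutoff set in the primary screen, cut at about 26% in these data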;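 also: blocked labeling of the enzyme by serine hydrolase FP-Rh probe lowers polarization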
LYPLA2 ABPP: LYPLA2 inhibitors in proteome, late-stage follow-up, gel-based competitive ABPP, fluorescence, assay provider | inhibition, % at 20 µM | 150 compounds, 30% hits | rhLYPLA2 in mouse brain proteome, gel ABPP FP-Rh | shares compounds with LYPLA2 inh;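 active = inhibition of LYPLA2 enzyme probe labeling above about 50%, limit read from the data; inactive = inhibition below that limit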;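 also: loss of FP-Rh probe labeling of the LYPLA2 gel band measured as band density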
A number is an active result; – = inactive; · = no result shown. Compounds with a hit are over-represented: about 2% of the library has one in this group of screens.

SMILES | GSTO1 inh | PME-1 primary | Fam108B counter | LYPLA1 inh | PREPL inh | LYPLA2 inh | LYPLA2 confirm | others
COc1ccc(OCC(=O)Nc2ccc(NC(=O)c3ccccc3Cl)c(OC)c2)cc1 | – | – | – | – | – | 36 | 34
Cc1cc(S(=O)(=O)N2CCN(c3ccccc3F)CC2)ccc1-n1cnnn1 | – | – | – | – | – | – | ·
Cn1c(=O)cc(OCC(=O)N2CCN(c3cccc(C(F)(F)F)c3)CC2)c2ccccc21 | – | – | – | – | – | 33 | 62 | LYPLA2 ABPP=–
COc1cc(/C=N/NC(=O)Cc2ccccc2)ccc1Oc1ccc([N+](=O)[O-])cc1[N+](=O)[O-] | – | – | – | – | – | 40.3 | 31.4
O=C(N=Nc1c(O)[nH]c2ccc(F)cc12)c1ccc(NS(=O)(=O)c2cccs2)cc1 | · | – | · | – | – | – | ·
CCN1CCN(C(=O)c2ccc3c(c2)S(=O)(=O)c2ccccc2C3=O)CC1 | – | – | – | – | – | 40.0 | 44.1
CCC(=O)c1ccc(N2CCN(C(=O)c3ccc(Br)cc3)CC2)c(F)c1 | – | – | – | – | – | 30 | 48
COc1cc(/C=N/Nc2nc3ccccc3[nH]2)ccc1O | – | – | – | – | – | – | ·
Cc1ccc(C(=O)C[n+]2cc(-c3ccc(C)cc3)n3c2CCCCC3)cc1 | – | – | – | – | – | – | ·
CCCC(=O)c1ccc(N2CCN(C(=O)c3ccc(Br)cc3)CC2)c(F)c1 | – | – | – | – | – | 39 | 70 | LYPLA2 ABPP=–
COc1ccc(C(=O)NC(=S)Nc2cccnc2)cc1[N+](=O)[O-] | – | – | – | – | – | 28 | 28
Cc1cc(=O)oc2cc(Oc3ccc([N+](=O)[O-])cc3[N+](=O)[O-])ccc12 | – | – | – | – | – | 36.5 | 40.5
CC(CN1C(C)CCCC1C)OC(=O)c1ccc(Cl)cc1Cl (centres undefined) | – | – | – | – | – | – | ·
COCCNC(=O)c1sc2ncn(CC(=O)Nc3ccc(C)c(Cl)c3)c(=O)c2c1C | – | – | – | – | – | 50 | 47
COCCn1c(SCC(=O)NC(C)c2ccc(F)cc2)nc2ccccc21 (centres undefined) | – | – | – | – | – | – | ·
O=C(NCc1ccco1)c1ccc2c(c1)C(=O)N(Cc1ccccc1)C2=O | – | – | – | – | – | – | ·
CCC(NC(=O)NCc1ccccc1)(C(F)(F)F)C(F)(F)F | – | – | – | – | – | – | ·
COc1ccc(N2CCN(CCC(=O)c3ccc4ccccc4c3)CC2)cc1 | – | – | – | – | – | 29 | 27
Cc1cc(C)n(Cc2ccc(C(=O)O)cc2)n1 | – | – | – | – | – | – | ·
COc1ccc(Br)cc1C1Nc2cccc3cccc(c23)N1 | – | – | – | – | – | – | ·
O=C(CCN1C(=O)[C@@H]2Cc3ccccc3CN2C1=O)N[C@@H](C(=O)O)c1ccccc1 | – | – | – | – | – | – | ·
COc1cc(/C=N\NC(=O)c2ccccc2F)ccc1Oc1ccc([N+](=O)[O-])cn1 | – | – | – | – | – | 30.6 | –
CC(C)(C)C(=O)Nc1cccc(S(=O)(=O)NC2=NCCC2)c1 | – | – | – | – | – | – | ·
Cc1nn(CC(C)C)c2sc(C(=O)NC3CC(C)(C)NC(C)(C)C3)cc12 | – | – | – | – | – | – | ·
O=C(CN1C(=O)CSc2ccc(C(F)(F)F)cc21)Nc1ccccc1 | – | – | – | – | – | 37 | 37
SMILES | GSTO1 inh | PME-1 primary | Fam108B counter | LYPLA1 inh | PREPL inh | LYPLA2 inh | LYPLA2 confirm | others
CC(=O)c1coc2c1cc(O)c1ccccc12 | – | – | – | – | – | – | ·
CCCCC1=CC2=C(c3ccco3)C(=O)C(C)(OC(=O)c3ccc(OC)cc3)C(=O)C2=CN1CCCN(CC)CC (centres undefined) | – | – | – | – | – | – | ·
Cc1cccc(NC2SC(=O)NC2=O)c1 (centres undefined) | – | – | – | – | – | – | ·
CC(C)CCN1C(=O)c2ccc(C(=O)NCc3ccco3)cc2C1=O | – | – | – | – | – | 28.4 | –
O=C(c1ccc(Br)s1)N1CCN(C/C=C/c2ccccc2)CC1 | – | – | – | – | – | 36 | 34
O=c1c2ccccc2ncn1CCCSc1ccc(Cl)cc1 | – | – | – | – | – | 33.6 | 28.9
O=C(c1ccc(F)cc1)C1CCN(CCn2c(=O)[nH]c3ccccc3c2=O)CC1 | – | – | – | – | – | 33 | 36
Cc1noc(C)c1S(=O)(=O)Nc1ccc(C(=O)N2CCN(c3cccc(Cl)c3)CC2)cc1 | – | – | – | – | – | 30 | –
CN1CCN(S(=O)(=O)c2ccc(NC(=O)c3ccc(F)cc3Cl)cc2)CC1 | – | – | – | – | – | – | ·
CC1CN(C(=O)CCC(=O)N2CCN(c3cccc(C(F)(F)F)c3)CC2)c2ccccc2O1 (centres undefined) | – | – | – | – | – | 59 | 59 | LYPLA2 ABPP=–
COc1cc(/C=C(/C#N)c2ccc(F)cc2)ccc1Oc1ccc([N+](=O)[O-])cn1 | – | – | – | – | – | 46.5 | 51.2 | LYPLA2 ABPP=–
Cc1cc(OCC(=O)Nc2ccc(CN3CCOCC3)cc2)c2c(C)c(C)c(=O)oc2c1 | – | – | – | – | – | 30 | 36
CC(=O)c1ccc(NC(=O)Cc2ccsc2)cc1 | – | – | – | – | – | – | ·
COc1cccc(N2CCN(C(=O)c3ccc(CSc4nc5ccncc5[nH]4)cc3)CC2)c1 | – | – | – | – | – | 31 | –
COc1ccc(C(=O)NC(=S)Nc2ccc(N3CCCC3)cc2)cc1 | – | – | – | – | – | – | ·
COc1cc(NC(=O)CN2C(=O)CSc3ccc(S(=O)(=O)N4CCCC4)cc32)cc(OC)c1 | – | – | – | – | – | 28 | –
CC(=O)CSc1ccc(C(=O)O)cn1 | – | – | – | – | – | – | ·
CCOC(=O)C1CCN(C(=O)CNC(=O)Cn2c(C)cc3ccccc3c2=O)CC1 | – | – | – | – | – | 29.0 | –
